CRE Fsk mod – alters forskolin-stimulated CRE reporter signaling in CHO cells; CHO CRE-bla reporter (cAMP response element driving beta-lactamase), forskolin EC10, beta-lactamase ratio; Potency, µM (highest dose often 38.2 µM), for the others: at the highest dose activity change, negative = inhibition, hits mostly activators; actives 2.5% (n = 71,000); active = well fitted activation curve with a large enough effect in the signal ratio, with a control signal flat, not every such curve was filed as active; inconclusive = small, poorly fitted or top-dose-only effect, or effect the other way, or a change in a side signal; the % refers to the signal ratio; note: % of control where 0% means no effect
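qHTS titration format; CRE-bla CHO reporter; stimulus EC10 NKH 477, a water-soluble forskolin. Read: CCF4 460/530 nm ratio. Potency expressed as AC50 for activators or inhibitors.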
HEK293 cAMP ctrl – counter-screen for TSHR agonists: cAMP increase in parental HEK293; Potency, µM (highest dose often 57.1 µM), for inactives: at the highest dose activation, hits mostly activators; parental HEK293 CNG cAMP sensor, membrane potential fluorescence; actives 2.5% (n = 73,000); note: % of control where 0% means no effect; nearly all actives have a fitted effect of over 55% in size
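Parental HEK 293 cells stably expressing a cAMP-gated CNG channel were loaded with membrane potential dye containing 100 uM RO 20-1724 for 60 min. Compound added for 30 min; depolarization read as fluorescence intensity at 590 nm.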
TSHR agonist – activates the human thyroid stimulating hormone receptor | Potency, µM (highest dose often 57.1 µM), for inactives: at the top dose activation, most hits filed as activators | actives 0.48% (n = 73,000) | HEK293-CNG-TSHR cells (CNG channel as cAMP sensor), membrane potential dye, cAMP | P16473; active = well fitted activation curve with a large enough effect in the main read-out, with a control signal flat, not every such curve was filed as active; inconclusive = small, poorly fitted or top-dose-only effect, or a change in a side signal; inactive = no such curve, though single readings can be large or run the other way; % of control where 0% means no effect;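 note: the control signal comes from parental cells without the receptor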
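cAMP rise detected as CNG-channel membrane depolarization by fluorescent dye (emission 590 nm), 30 min after compound, following 60 min dye loading containing 100 uM RO 20-1724 at room temperature. Cells: TSHR/CNG HEK 293, with parental CNG HEK 293 as control.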
Tau filament bind – binds recombinant human tau filaments | AID 596 | actives 2% (n = 71,000) | P10636 | Potency, µM (top dose mostly 57.1 µM), without a hit: top-dose activity change, negative = inhibition | recombinant tau filaments, thioflavin S fluorescence, 15 h; filaments grown with octadecylsulfate alongside compound;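 note: % is set by controls: 0 for no effect and ±100 for the full control effect; actives lower thioflavin S fluorescence by blocking filaments or displacing dye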
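ThS-based fibril read: tau 1 uM final, inducer ODS 30 uM final, 37 C for 15 h, ex 450/em 510 nm.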
ERK AVP inh – inhibitors of vasopressin-stimulated ERK signaling pathway | AID 995 | HEK293-V1b, vasopressin-stimulated pERK AlphaScreen | Potency, µM (series often up to 57.5 µM), without a hit: top-dose activity, negative = inhibition, most hits filed as inhibitors | actives 0.99% (n = 72,000); note: % is set by controls: 0 for no effect and ±100 for the full control effect; nearly all actives have a fitted effect of over 55% in size
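Overnight-seeded V1b-HEK293 cells in 1% FBS got compound, then vasopressin (25 nM final, 5 min, 37C), then lysis buffer. AlphaScreen detection of phospho-ERK; activity normalized to basal and full-stimulation controls.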
An asterisk follows results filed as active; i = inactive; ? = inconclusive; nt = no result given; [ ] = another dose, or the depositor's remark. Hits are enriched below; roughly 7.4% of the tested compounds scored in any of these assays. Unless noted, calls come from the whole dose curve; as a rule, active = well fitted curve in the direction sought with a large enough effect; inconclusive = small, poorly fitted or top-dose-only effect, or another doubt; inactive = no such curve, though single readings can be large; an effect the other way counts as inactive or inconclusive. Potency is the fitted concentration of half-maximal effect.

SMILES	CRE Fsk mod	HEK293 cAMP ctrl	TSHR agonist	Tau filament bind	ERK AVP inh
COc1ccc2c(c1)CCc1c(-c3noc4c3CCc3cc(OC)ccc3-4)noc1-2	-7%[7.6 µM]	-3%[11.4 µM]	2%[11.4 µM]	6%[11.4 µM]	3%[11.5 µM]
Nc1c(S(=O)(=O)c2ccccc2)c2nc3ccccc3nc2n1Cc1ccco1	nt	-10%	-7%	nt	nt
Cc1ccc2[nH]c(=O)c(CN(Cc3ccccc3)Cc3nnnn3C3CCCC3)cc2c1	-1%	25µM*	?	9%	-14%
Cc1nc(N)sc1-c1csc(Nc2ccc(Cl)cn2)n1	16%	-29%	-35%	16µM*	-21%
Cc1oc(-c2ccc(F)cc2)cc1-c1nn2c(-c3ccco3)nnc2s1	-4%	?	?	12%	-15%
C=CCOC(=O)c1[nH]c2c(c1C)C(=O)CC(c1cc(OC)c(OC)c(OC)c1)C2 (configuration not stated)	5%	?	?	39%	?
COc1cc(CNc2ccc3[nH]c(=O)[nH]c3c2)ccc1OCC(=O)NC(C)(C)C	7%	8%	-2%	13µM*	?
CC1(NC[C@@H](O)COc2cccc3[nH]ccc23)CCC(C(C)(C)NC(=O)CBr)CC1 (some centres not stated)	-15%	15%	-4%	-7%	nt
Cc1nc2ccccc2c2oc(C(=O)NCC3COc4ccccc4O3)cc12 (configuration not stated)	?	25µM*	?	380%	10µM*
Cc1ccc2c(CSc3nc4ccccc4c(=O)n3CCCO)cc(=O)oc2c1	2µM*	?	?	1%	-26%
CC(C)c1ccc2oc(-c3cc(N)ccc3O)nc2c1	?	-15%[11.4 µM]	-25%[11.4 µM]	3.2µM*	15%
O=C(c1cc2c(s1)-c1ccccc1OC2)N1CCCC1	?	15%	22%	63%	1%
c1ccc(-c2oc3ncnc(NCCCn4ccnc4)c3c2-c2ccccc2)cc1	?	?	?	220%	25µM*
CCOC(=O)c1cc(-c2ccco2)nc2c1c(C)nn2-c1ccccc1	?	17%	3.2µM*	10µM*	-21%
CCn1c(SCC(N)=O)nc2c(c1=O)C1(CCCC1)Cc1ccccc1-2	4µM*	?	?	12%[11.4 µM]	-22%
COc1ccc(-c2nc3cnc(Nc4ccccc4)nc3n(C[C@H]3CCCO3)c2=O)cc1	?	7%	8%	102%	-16%
Cc1ccc(C(=O)N2CCN(c3cccc(Cl)c3)CC2)cc1C	-13%	26%	nt	6%	17%
O=C(Nc1cccc(-c2nc3cc(Cl)ccc3o2)c1)C1CCCO1 (configuration not stated)	?	11%	3%	35%	20µM*
N#Cc1nc(COc2ccc(F)cc2)oc1N1CCN(Cc2ccccc2)CC1	24%	6.3µM*	?	22%	-10%
O=C1CCC[C@@H](C(C(=O)OCc2ccccc2)C(=O)OCc2ccccc2)C1	nt	8%[11.4 µM]	16%[11.4 µM]	nt	10%[11.5 µM]
C/C=C/Cn1c(N(C)Cc2ccccc2)nc2c1c(=O)[nH]c(=O)n2C	10µM*	5%	10%	0%	nt
CN1/C(=C\P(=O)(N(C)C)N(C)C)C(C)(C)c2ccccc21	?	?	?	10µM*	0%
CCn1c(=O)c(C(=O)NCc2ccccn2)c(O)c2ccccc21	7.9µM*	?	?	9%	-15%
CC(=O)OC[C@@H]1O[C@@H](O/N=C2/C[C@@H](O)[C@@H](O)[C@@H]3[C@@H]4C(=O)N(Cc5ccccc5)C(=O)[C@H]4CC[C@@H]23)[C@H](OC(C)=O)[C@H](OC(C)=O)[C@@H]1OC(C)=O	nt	8%[11.4 µM]	-5%[11.4 µM]	nt	7%[11.5 µM]
Clc1ccc(C2=Nn3c(nnc3-c3cccnc3)SC2)s1	3%	-7%	26%	-2%	6%
CCOC(=O)CNC(=O)CSc1nc2cccnc2n1C1CCCCC1	?	11%	-3%	-24%	?
Cn1cc(Cl)c(C(=O)N(Cc2ccccc2)c2ccccn2)n1	-7%	7%	8%	2%	-17%
